Data from doi:10.1101/2025.02.07.636106.

How the values were obtained:
Assay in all cases: cross-linking mass spectrometry
PROCR = PROCR (UniProt Q9UNN8); settings: DSSO
PRPF8 = PRPF8 (UniProt Q6P2Q9); settings: DSSO
RAB10 = RAB10 (UniProt P61026); settings: DMTMM
RAB11B = RAB11B (UniProt Q15907); settings: DMTMM
RAB21 = RAB21 (UniProt Q9UL25); settings: DSSO
RAB2A = RAB2A (UniProt P61019); settings: DSSO
RAB2B = RAB2B (UniProt Q8WUD1); settings: DSSO
RAB5B = RAB5B (UniProt P61020); settings: DMTMM
RELL2 = RELL2 (UniProt Q8NC24); settings: DMTMM
SNRNP40 = SNRNP40 (UniProt Q96DI7); settings: DSSO
REPS1 = REPS1 (UniProt Q96D71); settings: DMTMM
RFC5 = RFC5 (UniProt P40937); settings: DSSO
RICTOR = RICTOR (UniProt Q6R327); settings: DSSO
RTN4 = RTN4 (UniProt Q9NQC3); settings: DSSO
RTRAF = RTRAF (UniProt Q9Y224); settings: DSSO
SCARA3 = SCARA3 (UniProt Q6AZY7); settings: DMTMM
SDHA = SDHA (UniProt P31040); settings: DSSO
SEC63 = SEC63 (UniProt Q9UGP8); settings: DSSO
SF3A1 = SF3A1 (UniProt Q15459); settings: DSSO
SF3A3 = SF3A3 (UniProt Q12874); settings: DMTMM
SF3B2 = SF3B2 (UniProt Q13435); settings: DSSO
SF3B3 = SF3B3 (UniProt Q15393); settings: DSSO
SIN3A = SIN3A (UniProt Q96ST3); settings: DSSO
SIN3A, sequence (Q96ST3 whole entry): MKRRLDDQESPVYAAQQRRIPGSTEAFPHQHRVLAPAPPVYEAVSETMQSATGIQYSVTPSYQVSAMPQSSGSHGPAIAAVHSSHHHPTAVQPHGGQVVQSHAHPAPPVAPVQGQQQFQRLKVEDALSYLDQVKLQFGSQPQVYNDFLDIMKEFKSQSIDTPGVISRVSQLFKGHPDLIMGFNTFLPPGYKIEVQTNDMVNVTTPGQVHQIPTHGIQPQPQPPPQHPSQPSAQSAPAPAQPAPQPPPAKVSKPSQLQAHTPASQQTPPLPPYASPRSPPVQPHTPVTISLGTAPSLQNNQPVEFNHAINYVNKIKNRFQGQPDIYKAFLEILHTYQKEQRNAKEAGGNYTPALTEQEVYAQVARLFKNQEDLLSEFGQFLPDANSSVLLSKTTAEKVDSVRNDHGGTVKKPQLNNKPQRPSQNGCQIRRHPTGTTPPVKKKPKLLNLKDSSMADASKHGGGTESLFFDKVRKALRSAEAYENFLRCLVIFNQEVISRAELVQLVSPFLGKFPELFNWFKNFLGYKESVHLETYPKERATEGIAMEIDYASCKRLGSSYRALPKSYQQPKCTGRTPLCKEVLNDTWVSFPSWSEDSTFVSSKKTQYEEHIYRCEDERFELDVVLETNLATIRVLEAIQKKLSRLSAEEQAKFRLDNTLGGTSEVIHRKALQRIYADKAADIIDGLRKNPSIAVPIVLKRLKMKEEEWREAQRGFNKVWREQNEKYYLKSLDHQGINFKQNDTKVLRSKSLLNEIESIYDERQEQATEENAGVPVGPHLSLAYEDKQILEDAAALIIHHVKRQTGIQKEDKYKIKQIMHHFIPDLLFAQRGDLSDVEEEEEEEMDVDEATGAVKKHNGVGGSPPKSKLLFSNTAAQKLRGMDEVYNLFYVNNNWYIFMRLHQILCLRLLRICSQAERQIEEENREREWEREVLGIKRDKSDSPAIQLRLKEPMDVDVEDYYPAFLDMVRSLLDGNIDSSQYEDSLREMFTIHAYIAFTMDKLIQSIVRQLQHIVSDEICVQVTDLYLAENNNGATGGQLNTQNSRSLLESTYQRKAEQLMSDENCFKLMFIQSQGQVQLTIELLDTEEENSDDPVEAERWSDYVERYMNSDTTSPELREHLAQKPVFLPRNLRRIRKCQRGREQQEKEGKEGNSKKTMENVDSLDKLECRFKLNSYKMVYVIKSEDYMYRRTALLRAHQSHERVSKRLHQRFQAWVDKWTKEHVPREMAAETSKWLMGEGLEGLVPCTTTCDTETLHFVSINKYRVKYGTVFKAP

SLC7A5 = SLC7A5 (UniProt Q01650); settings: DMTMM
SNRPD3 = SNRPD3 (UniProt P62318); settings: DSSO
SNRPD3, sequence (P62318 whole entry): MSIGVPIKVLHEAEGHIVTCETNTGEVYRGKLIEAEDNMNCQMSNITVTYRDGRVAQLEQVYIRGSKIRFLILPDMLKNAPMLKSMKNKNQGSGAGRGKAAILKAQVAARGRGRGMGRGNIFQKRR

SPTAN1 = SPTAN1 (UniProt Q13813)
SPTLC2 = SPTLC2 (UniProt O15270); settings: DSSO

SNRPA1, P09661, sequence (P09661 whole entry): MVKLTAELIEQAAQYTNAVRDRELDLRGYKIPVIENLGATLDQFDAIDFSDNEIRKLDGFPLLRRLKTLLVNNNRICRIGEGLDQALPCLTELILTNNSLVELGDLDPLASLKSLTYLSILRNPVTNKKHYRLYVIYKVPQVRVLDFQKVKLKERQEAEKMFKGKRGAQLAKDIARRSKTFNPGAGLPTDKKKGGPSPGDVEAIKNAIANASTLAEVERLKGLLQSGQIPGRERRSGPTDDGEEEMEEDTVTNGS
SPTBN1, Q01082, sequence (Q01082 whole entry): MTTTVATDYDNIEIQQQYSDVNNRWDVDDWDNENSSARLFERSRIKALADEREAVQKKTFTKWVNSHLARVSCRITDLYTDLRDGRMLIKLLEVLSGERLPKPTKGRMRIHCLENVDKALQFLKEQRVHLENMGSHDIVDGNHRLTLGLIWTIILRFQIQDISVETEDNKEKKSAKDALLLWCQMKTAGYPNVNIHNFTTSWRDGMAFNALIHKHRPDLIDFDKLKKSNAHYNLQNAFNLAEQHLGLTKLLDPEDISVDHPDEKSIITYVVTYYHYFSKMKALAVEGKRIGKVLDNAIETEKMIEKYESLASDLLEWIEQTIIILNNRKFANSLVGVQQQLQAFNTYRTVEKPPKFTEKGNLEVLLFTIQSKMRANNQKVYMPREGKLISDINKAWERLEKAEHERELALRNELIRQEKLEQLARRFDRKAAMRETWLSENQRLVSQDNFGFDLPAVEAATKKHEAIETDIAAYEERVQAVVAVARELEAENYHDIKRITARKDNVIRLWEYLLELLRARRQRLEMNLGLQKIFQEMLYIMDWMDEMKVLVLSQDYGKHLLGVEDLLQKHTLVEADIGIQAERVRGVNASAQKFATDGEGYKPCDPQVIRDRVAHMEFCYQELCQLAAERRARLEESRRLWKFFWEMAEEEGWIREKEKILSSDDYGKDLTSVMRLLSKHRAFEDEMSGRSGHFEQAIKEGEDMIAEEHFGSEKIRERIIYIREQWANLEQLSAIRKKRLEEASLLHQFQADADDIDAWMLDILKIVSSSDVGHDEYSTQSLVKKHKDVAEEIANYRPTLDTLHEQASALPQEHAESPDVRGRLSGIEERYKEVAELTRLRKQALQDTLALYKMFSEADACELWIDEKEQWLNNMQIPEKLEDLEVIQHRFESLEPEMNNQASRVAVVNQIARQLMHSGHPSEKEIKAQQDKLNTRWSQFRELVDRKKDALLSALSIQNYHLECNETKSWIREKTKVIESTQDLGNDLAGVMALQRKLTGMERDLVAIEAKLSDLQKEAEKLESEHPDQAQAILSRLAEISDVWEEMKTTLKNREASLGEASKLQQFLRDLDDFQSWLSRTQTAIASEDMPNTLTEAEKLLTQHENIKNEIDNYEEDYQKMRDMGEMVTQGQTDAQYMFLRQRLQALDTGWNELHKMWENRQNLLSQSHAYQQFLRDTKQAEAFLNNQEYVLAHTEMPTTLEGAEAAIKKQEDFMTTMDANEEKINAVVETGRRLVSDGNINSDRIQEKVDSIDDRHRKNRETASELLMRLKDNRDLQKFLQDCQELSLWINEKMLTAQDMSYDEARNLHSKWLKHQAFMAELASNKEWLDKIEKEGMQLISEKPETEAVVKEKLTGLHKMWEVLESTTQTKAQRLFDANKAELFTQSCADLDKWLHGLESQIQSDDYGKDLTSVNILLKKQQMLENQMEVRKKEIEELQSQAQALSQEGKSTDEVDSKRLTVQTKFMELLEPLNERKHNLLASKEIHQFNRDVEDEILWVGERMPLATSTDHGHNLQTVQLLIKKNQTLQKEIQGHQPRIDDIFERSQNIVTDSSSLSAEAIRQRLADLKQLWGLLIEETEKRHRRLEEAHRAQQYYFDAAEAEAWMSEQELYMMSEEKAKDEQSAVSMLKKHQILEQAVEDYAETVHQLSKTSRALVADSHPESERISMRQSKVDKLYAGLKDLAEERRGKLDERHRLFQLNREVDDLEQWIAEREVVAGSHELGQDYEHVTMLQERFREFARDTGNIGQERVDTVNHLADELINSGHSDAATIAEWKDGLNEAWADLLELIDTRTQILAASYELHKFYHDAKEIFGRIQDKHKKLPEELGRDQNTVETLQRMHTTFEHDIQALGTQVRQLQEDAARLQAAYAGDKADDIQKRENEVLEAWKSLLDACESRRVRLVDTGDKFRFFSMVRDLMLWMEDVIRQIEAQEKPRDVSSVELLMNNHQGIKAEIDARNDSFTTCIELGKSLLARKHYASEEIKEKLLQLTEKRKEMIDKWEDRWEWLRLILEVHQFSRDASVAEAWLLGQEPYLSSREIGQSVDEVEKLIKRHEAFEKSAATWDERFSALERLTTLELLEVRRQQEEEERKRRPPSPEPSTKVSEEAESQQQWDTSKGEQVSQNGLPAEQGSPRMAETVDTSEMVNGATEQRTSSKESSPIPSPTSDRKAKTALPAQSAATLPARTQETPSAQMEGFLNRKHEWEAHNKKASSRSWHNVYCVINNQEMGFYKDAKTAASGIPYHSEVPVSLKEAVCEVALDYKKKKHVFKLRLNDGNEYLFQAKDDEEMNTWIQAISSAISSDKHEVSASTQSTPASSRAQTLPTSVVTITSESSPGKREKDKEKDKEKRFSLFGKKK
VAMP7, P51809, sequence (P51809 whole entry): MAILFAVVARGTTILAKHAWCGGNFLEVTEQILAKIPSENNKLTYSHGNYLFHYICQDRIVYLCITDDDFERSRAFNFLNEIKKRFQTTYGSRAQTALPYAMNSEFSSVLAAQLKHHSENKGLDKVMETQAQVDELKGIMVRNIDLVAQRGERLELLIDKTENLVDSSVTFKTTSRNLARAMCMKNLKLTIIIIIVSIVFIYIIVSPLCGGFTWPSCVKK
HDAC2, Q92769, sequence (Q92769 whole entry): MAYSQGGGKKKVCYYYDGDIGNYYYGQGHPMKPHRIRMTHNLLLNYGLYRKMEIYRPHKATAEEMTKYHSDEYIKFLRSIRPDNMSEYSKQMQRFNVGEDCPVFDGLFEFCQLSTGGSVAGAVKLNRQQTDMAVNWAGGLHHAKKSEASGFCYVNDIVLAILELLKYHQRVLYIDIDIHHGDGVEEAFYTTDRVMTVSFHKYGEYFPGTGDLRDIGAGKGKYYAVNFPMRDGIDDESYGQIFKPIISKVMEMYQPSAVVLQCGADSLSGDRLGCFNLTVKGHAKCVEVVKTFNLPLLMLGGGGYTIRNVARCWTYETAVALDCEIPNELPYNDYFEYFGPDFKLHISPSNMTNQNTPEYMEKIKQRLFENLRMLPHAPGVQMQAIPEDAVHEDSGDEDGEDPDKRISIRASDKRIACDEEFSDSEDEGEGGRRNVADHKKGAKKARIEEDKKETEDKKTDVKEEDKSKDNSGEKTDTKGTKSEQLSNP
BRMS1L, Q5PSV4, sequence (Q5PSV4 whole entry): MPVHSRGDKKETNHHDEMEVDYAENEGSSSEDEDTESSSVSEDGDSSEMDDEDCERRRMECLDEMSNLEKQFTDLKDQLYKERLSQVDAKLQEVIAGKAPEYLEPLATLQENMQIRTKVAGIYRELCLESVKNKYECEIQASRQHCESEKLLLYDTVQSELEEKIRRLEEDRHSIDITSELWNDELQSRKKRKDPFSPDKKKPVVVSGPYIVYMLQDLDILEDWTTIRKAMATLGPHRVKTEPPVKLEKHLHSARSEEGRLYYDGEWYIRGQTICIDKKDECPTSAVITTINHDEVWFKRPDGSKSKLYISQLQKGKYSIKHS

## EMP2, P54851
PROCR
  cross-linked residues: K129 - K192

## USP39, Q53GS9
PRPF8
  cross-linked residues: K508 - K983

## EAPP, Q56P03
PRPF8
  cross-linked residues: K199 - K50

## SFI1, A8K8P3
RAB10
  cross-linked residues: E627 - K136

## RAB5B, P61020
RAB11B
  cross-linked residues: E185 - K179

## ANKRD27, Q96NW4
RAB21
  cross-linked residues: K289 - K47

## VAMP7, P51809
RAB2A
  cross-linked residues: K137 - K53
RAB2B
  cross-linked residues: K137 - K53

## RAB5A, P20339
RAB5B
  cross-linked residues: E185 - K183

## PRPF8, Q6P2Q9
RELL2
  cross-linked residues: E1795 - K176
SNRNP40
  cross-linked residues: K50 - K349

## RALBP1, Q15311
REPS1
  cross-linked residues: E520 - K701

## RFC2, P35250
RFC5
  cross-linked residues: K99 - K144

## MTOR, P42345
RICTOR
  cross-linked residues: K1218 - K507

## RTN3, O95197
RTN4
  cross-linked residues: K1028 - K1183

## FAM98B, Q52LJ0
RTRAF
  cross-linked residues: K280 - K171

## COLEC12, Q5KU26
SCARA3
  cross-linked residues: E87 - K97

## SDHB, P21912
SDHA
  cross-linked residues: K167 - K167

## SEC61B, P60468
SEC63
  cross-linked residues: K35 - K607

## SNRPA1, P09661
SF3A1
  cross-linked residues: K193 - K188
SF3A3
  cross-linked residues: K179 - E70
SF3B2
  cross-linked residues: K191 - K280

## SNRPB, P14678
SF3B2
  cross-linked residues: K57 - K320

## SF3B2, Q13435
SF3B3
  cross-linked residues: K605 - K1074

## HDAC2, Q92769
SIN3A
  cross-linked residues: K75 - K569

## BRMS1L, Q5PSV4
SIN3A
  cross-linked residues: K118 - K937

## SLC3A2, P08195
SLC7A5
  cross-linked residues: K65 - E40

## SNRPB2, P08579
SNRPD3
  cross-linked residues: K93 - K78

## SPTBN1, Q01082
SPTAN1; DMTMM
  cross-linked residues: K1939 - E10
SPTAN1; DSSO
  cross-linked residues: K2054 - K441

## SPTLC1, O15269
SPTLC2
  cross-linked residues: K126 - K194
